# Assay results published in PubChem BioAssay (NCATS).
# “And” between values parts separate entries of the source, which are not always exact repeats. Identical values can stand only once. Inconclusive results are not listed. Entries that show only a call come without a potency. The source made the active and inactive calls. Unless noted, calls come from the whole dose curve; as a rule, active = well fitted curve in the direction sought with a large enough effect; inconclusive = small, poorly fitted or top-dose-only effect, or another doubt; inactive = no such curve, though single readings can be large; an effect the other way counts as inactive or inconclusive.
# Tests used:
# [1] = qHTS for Inhibitors of ATXN expression: Validation of Cytotoxic Assay (AID 588349)
# Method in brief: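 Titrated compounds are added to cultured HEK293 cells, which are then held at 37 degrees C for 72 hr; loss of intracellular ATP, measured with CellTiter Glo, indicates toxicity.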
# [2] = qHTS for Inhibitors of ATXN expression: Validation (AID 588378); note: series mostly up to about 57 µM; nearly all actives have a fitted effect of over 75% in size
# Method in brief: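 HEK293 cells carrying ATXN2-firefly luciferase reporter, treated with compound 24 h at 37 °C. Viability read first by CellTiter-Fluor (405/525 nm), then reporter expression by Bright-Glo luminescence; controls were a known ATXN2 expression inhibitor and a luciferase inhibitor.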
# [3] = target: Estrogen receptor (Homo sapiens) (UniProt P03372); assay: qHTS assay for small molecule antagonists of estrogen receptor alpha signaling (AID 588513; active = well fitted curve in the direction sought with a large enough effect in the signal ratio, with a control signal flat, not every such curve was filed as active; the % refers to the signal ratio; note: potency is the fitted concentration of half-maximal effect)
# Chain of Estrogen receptor (Homo sapiens) (P03372 whole entry, looked up): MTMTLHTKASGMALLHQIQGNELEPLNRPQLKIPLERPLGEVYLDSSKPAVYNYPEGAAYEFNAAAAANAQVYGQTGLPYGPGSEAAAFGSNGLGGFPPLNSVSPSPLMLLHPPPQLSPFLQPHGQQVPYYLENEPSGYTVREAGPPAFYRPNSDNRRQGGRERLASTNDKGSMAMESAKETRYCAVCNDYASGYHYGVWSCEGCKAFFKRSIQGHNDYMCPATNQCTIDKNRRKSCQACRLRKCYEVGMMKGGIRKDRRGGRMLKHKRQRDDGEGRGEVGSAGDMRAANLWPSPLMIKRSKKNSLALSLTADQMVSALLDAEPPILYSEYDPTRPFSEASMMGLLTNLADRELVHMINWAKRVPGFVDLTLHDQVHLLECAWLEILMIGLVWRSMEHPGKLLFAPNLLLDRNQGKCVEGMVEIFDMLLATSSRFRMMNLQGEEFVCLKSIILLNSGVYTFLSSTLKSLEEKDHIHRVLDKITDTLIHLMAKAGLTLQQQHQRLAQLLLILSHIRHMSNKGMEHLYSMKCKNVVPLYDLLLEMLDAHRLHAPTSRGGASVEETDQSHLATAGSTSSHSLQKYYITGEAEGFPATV
# Method in brief: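 ER-alpha-UAS-bla GripTite HEK 293 cells in 2% charcoal/dextran-treated FBS medium; compounds titrated (1:2, duplicate), then stimulated with 0.5 nM 17-beta-estradiol for 18 h at 37C. CCF4 beta-lactamase fluorescence; Hill-fit IC50 and efficacy.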
# [4] = target: Estrogen receptor (Homo sapiens) (UniProt P03372); assay: qHTS assay for small molecule agonists of estrogen receptor alpha signaling (AID 588514; calls by dose curve; note: nearly all actives have a fitted effect of over 70% in size)
# Method in brief: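 Efficacy is expressed against 20 nM 17-beta-estradiol (100%) and DMSO basal (0%); EC50 from Hill equation. Assay: beta-lactamase reporter in ER-alpha-UAS-bla HEK 293 cells, 18 h compound incubation, CCF4 detection.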
# [5] = target: Glucocorticoid receptor (Homo sapiens) (UniProt P04150); assay: qHTS assay for small molecule agonists of glucocorticoid receptor signaling (AID 588532; active = well fitted curve in the direction sought with a large enough effect in the signal ratio, with a control signal flat; the % refers to the signal ratio); conditions: HeLa MMTV-bla, beta-lactamase ratio, agonist, 18 h; stronger effect = higher value; percent of dexamethasone control, DMSO zero
# Chain of Glucocorticoid receptor (Homo sapiens) (P04150 whole entry, looked up): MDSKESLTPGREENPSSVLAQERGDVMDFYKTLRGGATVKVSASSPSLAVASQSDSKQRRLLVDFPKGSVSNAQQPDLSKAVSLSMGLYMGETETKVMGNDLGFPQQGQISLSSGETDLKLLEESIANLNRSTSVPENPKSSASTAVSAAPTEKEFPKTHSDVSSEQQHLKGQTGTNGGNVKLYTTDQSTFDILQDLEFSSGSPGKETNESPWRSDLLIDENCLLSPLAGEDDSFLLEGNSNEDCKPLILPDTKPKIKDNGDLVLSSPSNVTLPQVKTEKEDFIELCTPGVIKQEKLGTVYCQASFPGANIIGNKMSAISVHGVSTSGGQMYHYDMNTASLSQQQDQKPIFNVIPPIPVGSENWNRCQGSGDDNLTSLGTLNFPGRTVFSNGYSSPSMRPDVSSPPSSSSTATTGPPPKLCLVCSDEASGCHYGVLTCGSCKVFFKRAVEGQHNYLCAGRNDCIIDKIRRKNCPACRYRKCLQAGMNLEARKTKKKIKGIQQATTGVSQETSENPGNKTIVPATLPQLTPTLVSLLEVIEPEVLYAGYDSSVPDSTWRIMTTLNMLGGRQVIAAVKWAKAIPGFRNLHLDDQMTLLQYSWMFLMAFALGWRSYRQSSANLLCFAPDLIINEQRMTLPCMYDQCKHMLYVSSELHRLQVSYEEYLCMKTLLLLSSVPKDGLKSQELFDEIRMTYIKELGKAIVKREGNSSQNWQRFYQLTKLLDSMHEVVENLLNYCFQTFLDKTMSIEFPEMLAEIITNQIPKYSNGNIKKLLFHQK
# Method in brief: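 MMTV-bla HeLa, beta-lactamase reporter; medium with 1% charcoal/dextran-stripped FBS; cpds up to 92 uM, 18 h, 37 C; CCF4 readout 460/530 nm; Hill fit → EC50, efficacy vs 0.1 uM dexamethasone = 100%.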
# [6] = target: Glucocorticoid receptor (Homo sapiens) (UniProt P04150); assay: qHTS assay for small molecule antagonists of glucocorticoid receptor signaling (AID 588533; active = well fitted inhibition curve with a large enough effect in the signal ratio, with a control signal flat, not every such curve was filed as active; the % refers to the signal ratio;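 note: cells stimulated with 2 nM dexamethasone as agonist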; note: potency is the fitted concentration of half-maximal effect)
# Method in brief: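 Antagonist-mode qHTS: compound titrations added to GRE-bla HeLa cells, then dexamethasone 2 nM final; 18 h, 37 C. CCF4 FRET fluorescence normalized to dexamethasone and DMSO; IC50 from Hill fit.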
# [7] = target: Peroxisome proliferator-activated receptor gamma (Homo sapiens) (UniProt P37231); assay: qHTS assay for small molecule agonists of peroxisome proliferator-activated receptor gamma signaling (AID 588536; active = well fitted curve in the direction sought with a large enough effect in the signal ratio, with a control signal flat, not every such curve was filed as active; the % refers to the signal ratio)
# Chain of Peroxisome proliferator-activated receptor gamma (Homo sapiens) (P37231 whole entry, looked up): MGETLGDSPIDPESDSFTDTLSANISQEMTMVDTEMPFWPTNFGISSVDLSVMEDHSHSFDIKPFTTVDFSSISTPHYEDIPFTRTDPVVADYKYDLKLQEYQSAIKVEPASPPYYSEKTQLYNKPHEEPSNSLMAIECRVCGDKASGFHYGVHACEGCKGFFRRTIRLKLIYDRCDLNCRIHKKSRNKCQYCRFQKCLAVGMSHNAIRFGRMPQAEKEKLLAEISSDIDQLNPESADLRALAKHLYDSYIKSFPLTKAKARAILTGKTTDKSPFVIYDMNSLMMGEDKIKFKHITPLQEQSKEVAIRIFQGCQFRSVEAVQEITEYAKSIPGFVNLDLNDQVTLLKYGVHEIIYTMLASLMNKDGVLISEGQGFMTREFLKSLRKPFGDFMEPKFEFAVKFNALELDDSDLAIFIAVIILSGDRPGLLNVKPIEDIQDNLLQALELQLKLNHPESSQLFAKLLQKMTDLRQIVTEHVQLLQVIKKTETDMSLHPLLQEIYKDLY
# Method in brief: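 Using GeneBLAzer HEK293 cells, response was quantified by CCF4 fluorescence and normalized between basal DMSO (0%) and rosiglitazone 2 uM (100%); curves yielded half-maximal stimulation concentration and efficacy.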
# [8] = target: Peroxisome proliferator-activated receptor gamma (Homo sapiens) (UniProt P37231); assay: qHTS assay for small molecule antagonists of peroxisome proliferator-activated receptor gamma signaling (AID 588537; active = well fitted inhibition curve with a large enough effect in the signal ratio, with a control signal flat, not every such curve was filed as active; the % refers to the signal ratio;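 note: reporter cells co-stimulated with 50 nM rosiglitazone agonist during compound treatment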)
# Method in brief: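 Compounds are tested as concentration series for inhibition of rosiglitazone-driven (50 nM) reporter expression in GeneBLAzer PPAR-gamma-UAS-bla HEK293 cells. After 16 h at 37 C, CCF4 substrate is added for 2 h at room temperature and blue/green fluorescence is measured.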
# [9] = target: Thyroid hormone receptor beta (Homo sapiens) (UniProt P10828); assay: qHTS assay for small molecule agonists of thyroid hormone receptor beta signaling (AID 588545; calls by dose curve)
# Chain of Thyroid hormone receptor beta (Homo sapiens) (P10828 whole entry, looked up): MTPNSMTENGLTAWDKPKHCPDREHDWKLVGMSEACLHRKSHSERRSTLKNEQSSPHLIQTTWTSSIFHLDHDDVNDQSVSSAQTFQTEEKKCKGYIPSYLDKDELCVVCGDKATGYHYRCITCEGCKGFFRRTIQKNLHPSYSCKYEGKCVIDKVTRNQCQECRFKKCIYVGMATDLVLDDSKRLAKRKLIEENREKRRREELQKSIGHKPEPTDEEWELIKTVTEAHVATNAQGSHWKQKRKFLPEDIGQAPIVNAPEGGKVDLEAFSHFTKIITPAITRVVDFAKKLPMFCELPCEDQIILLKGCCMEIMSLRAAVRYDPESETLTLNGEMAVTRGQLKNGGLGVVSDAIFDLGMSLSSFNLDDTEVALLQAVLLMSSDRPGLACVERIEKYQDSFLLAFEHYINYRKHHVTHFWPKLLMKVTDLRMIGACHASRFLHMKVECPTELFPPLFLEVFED
# Method in brief: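 Stimulation of a TR-driven beta-lactamase reporter was quantified in GripTite HEK 293 cells. Compound series ran for 18 hrs; curves were normalized to T3 and DMSO controls and fitted to yield EC50.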
# [10] = qHTS assay for small molecule antagonists of retinoid X receptor alpha signaling (AID 588546; active = well fitted inhibition curve with a large enough effect in the signal ratio, with a control signal flat, not every such curve was filed as active; the % refers to the signal ratio;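 note: cells stimulated with 9-cis-retinoic acid as agonist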); conditions: HEK293T RXRa-UAS-bla, beta-lactamase ratio, antagonist mode; measured here: W530 green channel, cytotoxicity proxy
# Method in brief: (§1)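 Beta-lactamase reporter inhibition, read as CCF4 fluorescence ratio (ex 405, em 460/530 nm) after 2 h at RT. HEK293T UAS-bla cells, 2500/well, were stimulated with 9-cis-RA at 500 or 100 nM final alongside test compound for 18 h at 37 C.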
# [11] = target: Retinoic acid receptor RXR-alpha (Homo sapiens) (UniProt P19793); assay: as above; conditions: HEK293T RXRa-UAS-bla, beta-lactamase ratio, antagonist mode
# Chain of Retinoic acid receptor RXR-alpha (Homo sapiens) (P19793 whole entry, looked up): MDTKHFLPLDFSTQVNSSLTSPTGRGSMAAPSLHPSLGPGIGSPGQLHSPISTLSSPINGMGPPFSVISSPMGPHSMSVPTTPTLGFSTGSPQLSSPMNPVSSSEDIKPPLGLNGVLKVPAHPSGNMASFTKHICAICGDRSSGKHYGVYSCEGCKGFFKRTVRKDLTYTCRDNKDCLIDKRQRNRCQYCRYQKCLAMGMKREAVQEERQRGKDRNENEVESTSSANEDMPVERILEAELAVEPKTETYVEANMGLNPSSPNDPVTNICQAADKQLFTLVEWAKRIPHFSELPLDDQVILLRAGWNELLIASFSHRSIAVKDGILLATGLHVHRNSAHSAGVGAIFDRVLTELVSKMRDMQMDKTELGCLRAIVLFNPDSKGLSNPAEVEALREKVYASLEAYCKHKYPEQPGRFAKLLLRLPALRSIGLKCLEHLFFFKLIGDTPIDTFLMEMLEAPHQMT
# Method in brief: as §1
# [12] = qHTS assay for small molecule antagonists of peroxisome proliferator-activated receptor delta signaling (AID 588535; active = well fitted inhibition curve with a large enough effect in the signal ratio, with a control signal flat, not every such curve was filed as active; the % refers to the signal ratio;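 for max response: cells co-treated with a PPAR-delta agonist as stimulator during compound exposure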); conditions: HEK293T PPARd-UAS-bla, beta-lactamase FRET ratio, 18 h; 460 nm channel
# Method in brief: (§2)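 Inhibition of PPAR-delta response element-driven beta-lactamase expression is measured in HEK293T cells exposed to a compound titration series for 18 hrs at 37 C. Half-maximal inhibition comes from Hill equation fitting.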
# [13] = target: Peroxisome proliferator-activated receptor delta (Homo sapiens) (UniProt Q03181); assay: as above
# Chain of Peroxisome proliferator-activated receptor delta (Homo sapiens) (Q03181 whole entry, looked up): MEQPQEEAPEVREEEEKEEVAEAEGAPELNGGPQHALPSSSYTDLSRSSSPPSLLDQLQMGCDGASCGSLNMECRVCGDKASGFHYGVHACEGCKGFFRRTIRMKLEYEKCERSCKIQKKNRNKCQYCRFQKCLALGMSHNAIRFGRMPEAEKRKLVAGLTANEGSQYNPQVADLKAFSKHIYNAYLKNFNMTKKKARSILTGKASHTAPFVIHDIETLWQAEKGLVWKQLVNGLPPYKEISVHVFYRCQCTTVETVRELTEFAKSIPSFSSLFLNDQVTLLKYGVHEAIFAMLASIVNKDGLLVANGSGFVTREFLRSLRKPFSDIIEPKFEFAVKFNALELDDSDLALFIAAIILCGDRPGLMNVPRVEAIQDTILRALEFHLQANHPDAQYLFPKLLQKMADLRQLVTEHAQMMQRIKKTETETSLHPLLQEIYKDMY
# Method in brief: as §2
# [14] = qHTS assay for small molecule agonists of retinoid X receptor alpha signaling (AID 588544; calls by dose curve); conditions: HEK293T RXRa-UAS-bla, beta-lactamase reporter, 18 h; 530 nm emission
# [15] = target: Retinoic acid receptor RXR-alpha (Homo sapiens) (UniProt P19793); assay: as above
# [16] = target: DNA dC->dU-editing enzyme APOBEC-3G (Homo sapiens) (UniProt Q9HC16); assay: qHTS for inhibitors of Vif-A3G interactions: Validation (AID 588379)
# Chain of DNA dC->dU-editing enzyme APOBEC-3G (Homo sapiens) (Q9HC16 whole entry, looked up): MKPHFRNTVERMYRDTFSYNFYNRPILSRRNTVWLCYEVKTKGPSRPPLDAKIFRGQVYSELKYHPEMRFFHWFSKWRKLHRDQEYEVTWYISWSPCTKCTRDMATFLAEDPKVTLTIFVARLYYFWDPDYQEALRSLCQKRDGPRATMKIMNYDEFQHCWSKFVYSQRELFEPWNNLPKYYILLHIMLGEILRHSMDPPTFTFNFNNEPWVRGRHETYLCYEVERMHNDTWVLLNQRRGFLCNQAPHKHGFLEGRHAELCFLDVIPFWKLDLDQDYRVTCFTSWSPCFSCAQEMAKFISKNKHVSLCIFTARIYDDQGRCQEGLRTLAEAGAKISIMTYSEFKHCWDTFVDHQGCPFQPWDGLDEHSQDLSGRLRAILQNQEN
# Method in brief: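 Yellow fluorescence (Ex 488, Em 500-530) of Vif-coexpressing HeLa A3G-eYFP cells, scanned by Acumen cytometer, reports blocked A3G degradation. Cells plated at 700/well overnight at 37 deg C before compound addition, then a further overnight compound incubation at 37 deg C.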
# [17] = target: Vitamin D3 receptor (Homo sapiens) (UniProt P11473); assay: qHTS assay for small molecule antagonists of vitamin D receptor signaling (AID 588541; calls by dose curve;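 note: receptor activated by calcitriol during compound treatment; series mostly up to about 77 µM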)
# Chain of Vitamin D3 receptor (Homo sapiens) (P11473 whole entry, looked up): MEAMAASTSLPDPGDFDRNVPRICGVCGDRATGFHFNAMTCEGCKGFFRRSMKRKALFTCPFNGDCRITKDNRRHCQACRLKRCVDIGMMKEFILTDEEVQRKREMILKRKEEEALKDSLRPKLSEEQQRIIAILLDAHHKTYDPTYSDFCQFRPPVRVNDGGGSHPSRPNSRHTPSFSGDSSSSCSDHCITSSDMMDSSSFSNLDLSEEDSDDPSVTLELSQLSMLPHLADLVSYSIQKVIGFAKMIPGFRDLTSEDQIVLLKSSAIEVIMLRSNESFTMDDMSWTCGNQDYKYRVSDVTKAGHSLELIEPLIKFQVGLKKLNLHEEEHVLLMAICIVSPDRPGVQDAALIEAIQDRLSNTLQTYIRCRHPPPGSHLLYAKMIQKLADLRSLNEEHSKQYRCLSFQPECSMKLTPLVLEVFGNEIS
# Method in brief: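 VDR-UAS-bla HEK293T cells (2000/well, 2% charcoal-stripped FBS) were treated with titrated compounds plus 1-alpha,25-dihydroxyvitamin D3 (50 nM or 3 nM final) for 16 h at 37 C. CCF4 beta-lactamase fluorescence was read; Hill fits gave IC50.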
# [18] = target: Vitamin D3 receptor (Homo sapiens) (UniProt P11473); assay: qHTS assay for small molecule agonists of vitamin D receptor signaling (AID 588543; calls by dose curve)
# Method in brief: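 VDR-UAS-bla HEK293T cells, 2000/well, 2% charcoal-stripped FBS; compound titration 16 h at 37 C; CCF4 beta-lactamase ratio read. Normalized to 50 nM 1-alpha,25-dihydroxyvitamin D3 (100%) and DMSO; Hill fit gives EC50, efficacy.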
# [19] = target: Androgen receptor (Homo sapiens) (UniProt P10275); assay: qHTS assay for small molecule agonists of androgen receptor signaling (AID 588515; active = well fitted curve in the direction sought with a large enough effect in the signal ratio, with a control signal flat; the % refers to the signal ratio; note: potency is the fitted concentration of half-maximal effect); conditions: AR-UAS-bla HEK293, beta-lactamase ratio, agonist 16 h; activation: stronger effect = higher value
# Chain of Androgen receptor (Homo sapiens) (P10275 whole entry, looked up): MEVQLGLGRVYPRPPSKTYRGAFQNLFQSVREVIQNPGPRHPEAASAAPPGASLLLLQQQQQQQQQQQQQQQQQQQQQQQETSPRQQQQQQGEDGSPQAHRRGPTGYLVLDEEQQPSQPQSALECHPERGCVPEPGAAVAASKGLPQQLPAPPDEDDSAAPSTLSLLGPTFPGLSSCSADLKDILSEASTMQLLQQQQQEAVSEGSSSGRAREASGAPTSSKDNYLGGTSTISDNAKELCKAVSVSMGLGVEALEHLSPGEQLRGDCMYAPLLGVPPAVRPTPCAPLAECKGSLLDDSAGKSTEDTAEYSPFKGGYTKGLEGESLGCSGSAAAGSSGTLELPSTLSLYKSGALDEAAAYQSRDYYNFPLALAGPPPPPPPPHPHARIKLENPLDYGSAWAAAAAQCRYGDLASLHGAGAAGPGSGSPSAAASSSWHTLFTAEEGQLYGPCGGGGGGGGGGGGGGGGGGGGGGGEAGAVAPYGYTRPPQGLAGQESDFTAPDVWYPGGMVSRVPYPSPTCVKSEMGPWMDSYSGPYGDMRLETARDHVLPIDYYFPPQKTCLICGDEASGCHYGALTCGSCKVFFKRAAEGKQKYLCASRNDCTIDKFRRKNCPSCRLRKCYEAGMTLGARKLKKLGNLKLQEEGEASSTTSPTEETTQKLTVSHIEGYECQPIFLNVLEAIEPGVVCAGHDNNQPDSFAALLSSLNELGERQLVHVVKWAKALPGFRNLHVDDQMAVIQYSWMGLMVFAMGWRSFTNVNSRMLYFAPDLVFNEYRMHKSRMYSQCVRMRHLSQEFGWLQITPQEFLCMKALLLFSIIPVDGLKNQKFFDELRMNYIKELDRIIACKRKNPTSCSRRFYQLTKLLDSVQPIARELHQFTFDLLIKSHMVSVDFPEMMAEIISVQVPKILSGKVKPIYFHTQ
# Method in brief: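 Stimulation of an AR-responsive β-lactamase reporter in GripTite HEK293 cells was measured after 16 h compound exposure at 37 °C, via CCF4 fluorescence after 2 h RT. EC50 from Hill fits, normalized to R1881 at 30 nM.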
# [20] = target: Androgen receptor (Homo sapiens) (UniProt P10275); assay: qHTS assay for small molecule antagonists of androgen receptor signaling (AID 588516; active = well fitted curve in the direction sought with a large enough effect in the signal ratio, with a control signal flat, not every such curve was filed as active; the % refers to the signal ratio)
# Method in brief: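 AR-UAS-bla GripTite HEK 293 cells (2000/well) treated with compound titrations plus 10 nM R1881 for 16 h at 37C. Beta-lactamase read by CCF4 FRET (460/530 nm); IC50 from Hill fits, normalized to R1881 and DMSO control wells.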
compound,measurement,setting,value
Cn1cnc([N+](=O)[O-])c1Sc1ncnc2nc[nH]c12,Potency,[1],inactive
same,outcome,[2],inactive
same,Potency,[3],inactive
same,outcome,[4],inactive
same,activation,[5],-7.04% (inactive) and 6.25% (inactive)
same,Potency,[6],inactive
same,outcome,[7],inactive
same,outcome,[8],inactive
same,outcome,[9],inactive
same,max response,[10],2.45% and -8.82%
same,max response,[11],-8.6% (inactive) and -5.48% (inactive)
Cc1ccccc1C(OCCN(C)C)c1ccccc1 (stereo not drawn),Potency,[1],inactive
same,outcome,[2],inactive
same,Potency,[3],inactive
same,activation,[5],2.67% (inactive)
same,Potency,[6],inactive
same,max response,[12],-16.5%
same,outcome,[13],inactive
same,outcome,[7],inactive
same,outcome,[8],inactive
same,max response,[14],11.6%
same,outcome,[15],inactive
same,outcome,[9],inactive
same,max response,[10],-1.35%
same,max response,[11],-11.6% (inactive)
Cc1[nH]c(=O)c(C#N)cc1-c1ccncc1,Potency,[1],inactive
same,outcome,[2],inactive
same,outcome,[16],inactive
same,outcome,[8],inactive
same,outcome,[9],inactive
same,max response,[10],-2.65%
same,max response,[11],-8.79% (inactive)
NC(=O)c1cnccn1,Potency,[1],inactive
same,outcome,[2],inactive
same,Potency,[3],inactive
same,outcome,[4],inactive
same,activation,[5],-2.74% (inactive) and -4.57% (inactive)
same,Potency,[6],inactive
same,max response,[12],33.3%
same,outcome,[13],inactive
same,outcome,[7],inactive
same,outcome,[8],inactive
same,outcome,[17],inactive
same,outcome,[18],inactive
same,max response,[14],-9.81%
same,outcome,[15],inactive
same,max response,[10],-6.21%
same,max response,[11],6.87% (inactive)
CCOC(=O)N1CCC(=C2c3ccc(Cl)cc3CCc3cccnc32)CC1,Potency,[1],inactive
same,outcome,[2],inactive
same,outcome,[16],inactive
CC(C)C[C@H](NC(=O)[C@@H](O)[C@H](N)Cc1ccccc1)C(=O)O,outcome,[2],inactive
same,outcome,[16],inactive
CC(C)(Sc1ccc(CCN(CCCCC2CCCCC2)C(=O)NC2CCCCC2)cc1)C(=O)O,Potency,[1],inactive
same,outcome,[2],inactive
same,outcome,[16],inactive
same,Potency,[3],15.8 µM [inhibitor] (active)
same,activation,[19],-10.8% (inactive)
same,outcome,[20],inactive
same,Potency,[6],20 µM (active)
NC(=O)c1ccc(-c2nc(-c3ccc4c(c3)OCO4)c(-c3ccccn3)[nH]2)cc1,outcome,[16],inactive
NS(=O)(=O)c1cc2c(cc1Cl)NC=NS2(=O)=O,Potency,[1],inactive
same,outcome,[2],inactive
same,Potency,[3],inactive
same,outcome,[4],inactive
same,max response,[12],-29%
same,outcome,[13],inactive
same,outcome,[7],inactive
same,outcome,[8],inactive
same,outcome,[17],inactive
same,outcome,[18],inactive
same,max response,[14],-7.55%
same,outcome,[15],inactive
same,outcome,[9],inactive
same,max response,[10],-2.78%
same,max response,[11],14.3% (inactive)
Cc1cc2c(C(C)C)c(O)c(O)c(C=O)c2c(O)c1-c1c(C)cc2c(C(C)C)c(O)c(O)c(C=O)c2c1O,outcome,[16],inactive
C[C@]12CCC(=O)C=C1CC[C@@H]1[C@@H]2[C@@H](O)C[C@@]2(C)[C@H]1CC[C@]2(O)C(=O)CO,Potency,[1],inactive
same,outcome,[2],inactive
same,Potency,[19],0.0141 µM (active)
same,Potency,[6],inactive
same,max response,[12],46.7%
same,outcome,[13],inactive
same,outcome,[7],inactive
same,outcome,[8],inactive
same,outcome,[18],inactive
same,outcome,[9],inactive
same,max response,[10],7.22%
same,max response,[11],-13.2% (inactive)
NC[C@H](O)c1ccc(O)c(O)c1,Potency,[1],inactive
same,outcome,[2],inactive
same,activation,[5],-3.45% (inactive)
same,Potency,[6],inactive
same,max response,[12],-17.3%
same,outcome,[13],inactive
same,outcome,[7],inactive
same,outcome,[8],inactive
same,max response,[14],-17.2%
same,outcome,[15],inactive
same,outcome,[9],inactive
same,max response,[10],-24.3%
same,max response,[11],-6.6% (inactive)
CCOC(=O)C1=C[C@@]2(CC)CCCN3CCc4c(n1c1ccccc41)[C@H]32,outcome,[16],inactive
O=C1CCc2cc(OCCCCc3nnnn3C3CCCCC3)ccc2N1,Potency,[1],inactive
same,outcome,[2],inactive
same,outcome,[16],inactive
CNC[C@H](O)c1cccc(O)c1,Potency,[1],inactive
same,outcome,[2],inactive
same,outcome,[17],inactive
same,outcome,[18],inactive
same,max response,[14],-17.1%
same,outcome,[15],inactive
same,outcome,[9],inactive
same,max response,[10],2.07%
same,max response,[11],-13.6% (inactive)
COc1ccc2nc(S(=O)Cc3ncc(C)c(OC)c3C)[nH]c2c1 (stereo not drawn),outcome,[7],inactive
same,outcome,[8],inactive
same,outcome,[18],inactive
same,outcome,[9],inactive
same,max response,[10],17.2%
same,max response,[11],-42% (inactive)
O=c1[nH]cnc2[nH]ncc12,Potency,[1],inactive
same,outcome,[2],inactive
same,Potency,[3],inactive
same,outcome,[4],inactive
same,activation,[5],1.38% (inactive)
same,Potency,[6],inactive
same,max response,[12],-19.9%
same,outcome,[13],inactive
same,outcome,[7],inactive
same,outcome,[8],inactive
same,outcome,[17],inactive
same,outcome,[18],inactive
same,max response,[14],-0.239%
same,outcome,[15],inactive
same,outcome,[9],inactive
same,max response,[10],-6.19%
same,max response,[11],-1.1% (inactive)
